± gives the standard deviation of the averaged measurements.

The values below come from the supplement of paper PMC4840960.

Test [1] deals with E18 rat cortical neuron-glia co-culture. Briefly: fiber score / MBP score (myelination specific beyond OL differentiation) (ratio); higher = more myelination-specific MBP alignment. The conditions noted are these: treatment time: 8 days (DIV5-DIV13). The essentials:
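Library compounds were applied at 1 or 5 µM in myelination medium, DIV5 to DIV13, to primary E18 rat cortical co-cultures grown at 20,000 cells/well in 96-well plates. After 4 % paraformaldehyde fixation and MBP/Olig2/DAPI immunostaining, four 10X fields per well in duplicate wells were scored. Each value is continuous MBP fiber length per Olig2+ nucleus divided by thresholded MBP area × intensity per Olig2+ nucleus.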

Test [2] shares this test system. Briefly: myelination (MBP fiber length per Olig2+ nucleus), % of 1 µM DAPT response (DMSO = 0) (% of DAPT); higher = more myelination, active = 50 or more. The conditions noted are these: treatment time: 8 days (DIV5-DIV13). The essentials: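 Library compounds at 1 or 5 µM in myelination medium were applied from DIV5 to DIV13 to papain-dissociated E18 rat cortical co-cultures seeded at 20,000 cells/well on poly-d-lysine/laminin 96-well plates. Fixed cells (4 % paraformaldehyde) were immunostained for MBP and Olig2 with DAPI, and four 10X fields were analysed in each duplicate well. Continuous straight MBP fiber length per Olig2+ nucleus was set to 0 for 0.1 % DMSO and to 100 for a 1 µM positive control.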

In the case of `CC(=O)O[C@H]1C[C@@H]2CC[C@@H]3[C@H](CC[C@@]4(C)[C@H]3C[C@H]([N+]3(C)CCCCC3)[C@@H]4OC(C)=O)[C@@]2(C)C[C@@H]1N1CCCCC1` [Vecuronium Bromide], the “fiber score / MBP score” value in test [1] (1 µM) was found to be 0.647; in test [1] (5 µM), 0.791. Moreover, the myelination in test [2] (1 µM) is -15.8 (inactive); in test [2] (5 µM) it was -9.35 (inactive).
In the case of `Oc1ccc(/C=C/c2cc(O)cc(O)c2)cc1` [Resveratrol], the figures for the “fiber score / MBP score” value in test [1] (1 µM) and in test [1] (5 µM) were 0.549 and 0.685, respectively. In addition, the myelination is -12 (inactive) in test [2] (1 µM) and -13.3 (inactive) in test [2] (5 µM).
With `CN(C)[C@@H]1C(O)=C(C(=O)NCN2CCCC2)C(=O)[C@@]2(O)C(O)=C3C(=O)c4c(O)cccc4[C@@](C)(O)[C@H]3C[C@@H]12` [Rolitetracycline], the results for the “fiber score / MBP score” value in test [1] (1 µM) and in test [1] (5 µM) were 0.779 and 0.832, respectively. The myelination in test [2] (1 µM) is -9.77 (inactive); in test [2] (5 µM), -5.55 (inactive).
The corresponding values for `c1cnc(N2CCN(Cc3ccc4c(c3)OCO4)CC2)nc1` [Piribedil] are 0.774, 0.712, -24.5 (inactive) and -35.6 (inactive).
The corresponding values for `CCN(Cc1ccncc1)C(=O)C(CO)c1ccccc1` (configuration not stated) [Tropicamide] are 0.511, 0.747, -22.3 (inactive) and -16.2 (inactive).
In the same order, the values of `O=c1[nH]cnc2c1ncn2[C@H]1CC[C@@H](CO)O1` [2',3'-Dideoxyinosine] are 1.07, 0.869, -2.19 (inactive) and -10.5 (inactive).
Take `Cc1ccsc1C(=CCCN1CCC[C@@H](C(=O)O)C1)c1sccc1C` [Tiagabine]: the “fiber score / MBP score” value in test [1] (1 µM) amounted to 0.656; in test [1] (5 µM), 0.716. Also, the figures for the myelination in test [2] (1 µM) and in test [2] (5 µM) were -23.8 (inactive) and -16.6 (inactive), respectively.
Take `CCc1oc2ccccc2c1C(=O)c1cc(Br)c(O)c(Br)c1` [Benzbromarone]: the “fiber score / MBP score” value is 0.764 in test [1] (1 µM) and 0.919 in test [1] (5 µM). The myelination was -8.31 (inactive) in test [2] (1 µM) and -9.52 (inactive) in test [2] (5 µM).
As for `Cc1ccc(S(=O)(=O)NC(=O)NN2CCCCCC2)cc1` [Tolazamide], the entries for the “fiber score / MBP score” value in test [1] (1 µM) and in test [1] (5 µM) were 0.701 and 0.729, respectively. Also, the figures for the myelination in test [2] (1 µM) and in test [2] (5 µM) were -15.6 (inactive) and -16.8 (inactive), respectively.
Take `CC(C)(C)NCC(O)COc1cccc2c1CC(O)C(O)C2` (configuration not stated) [Nadolol]: the entries for the “fiber score / MBP score” value in test [1] (1 µM) and in test [1] (5 µM) were 0.767 and 0.949, respectively. The myelination in test [2] (1 µM) is -13.9 (inactive); in test [2] (5 µM), -7.81 (inactive).
In the same order, the values of `C[C@]12C=CC(=O)C=C1CC[C@@H]1[C@@H]2[C@@H](O)C[C@@]2(C)[C@H]1CC[C@]2(O)C(=O)COC(=O)CCC(=O)O` [Prednisolone hemisuccinate] are 0.88, 1.08, 1.93 (inactive) and -1.16 (inactive).
In the same order, the values of `C[C@]12CCC(=O)C=C1CC[C@@H]1[C@@H]2CC[C@@]2(C)[C@H]1CC[C@]2(O)C(=O)CO` [Cortodoxone] are 0.514, 0.781, -16.7 (inactive) and -9 (inactive).
Consider `CC(C(O)c1ccc(O)cc1)N1CCC(Cc2ccccc2)CC1` (configuration not stated) [Ifenprodil], for which the entries for the “fiber score / MBP score” value in test [1] (1 µM) and in test [1] (5 µM) were 0.348 and 0.136, respectively. Further, the myelination in test [2] (1 µM) is -70.3 (inactive); in test [2] (5 µM), -83.6 (inactive).
Consider `COc1cc(Cc2cnc(N)nc2N)cc(OC)c1OC` [Trimethoprim], for which the entries for the “fiber score / MBP score” value in test [1] (1 µM) and in test [1] (5 µM) were 0.828 and 1.18, respectively. For the same compound, the myelination in test [2] (1 µM) was -9.76 (inactive); in test [2] (5 µM), 5.27 (inactive).
Consider `CC(=O)OCC(CCn1cnc2cnc(N)nc21)COC(C)=O` [Famciclovir], for which the figures for the “fiber score / MBP score” value in test [1] (1 µM) and in test [1] (5 µM) were 0.681 and 0.977, respectively. Moreover, the results for the myelination in test [2] (1 µM) and in test [2] (5 µM) were -22.4 (inactive) and -2.76 (inactive), respectively.
With `CC(C)(C)NC[C@H](O)COc1nsnc1N1CCOCC1` [Timolol], the “fiber score / MBP score” value in test [1] (1 µM) turned out to be 0.869; in test [1] (5 µM) it was 1.02. In addition, the myelination in test [2] (1 µM) is -4.47 (inactive); in test [2] (5 µM), -1.56 (inactive).
In the same order, the values of `Cc1ccnc2c1NC(=O)c1cccnc1N2C1CC1` [Nevirapine] are 0.687, 0.851, -18.6 (inactive) and -6.68 (inactive).
The corresponding values for `Cc1ccc(N(CC2=NCCN2)c2cccc(O)c2)cc1` [Phentolamine] are 0.701, 0.56, -21.8 (inactive) and -26.1 (inactive).
Consider `CCCC(=O)O[C@]1(C(=O)COC(=O)CC)CC[C@H]2[C@@H]3CCC4=CC(=O)CC[C@]4(C)[C@H]3[C@@H](O)C[C@@]21C` [Hydrocortisone buteprate], for which the “fiber score / MBP score” value in test [1] (1 µM) was determined as 1.04; in test [1] (5 µM), 1.22. In addition, the myelination in test [2] (1 µM) is 5.43 (inactive); in test [2] (5 µM) it was 12.1 (inactive).
For the compound `Cc1ccccc1C(OCCN(C)C)c1ccccc1` (configuration not stated) [Orphenadrine], the “fiber score / MBP score” value in test [1] (1 µM) is 0.693 ± 0.21; in test [1] (5 µM), 0.896 ± 0.071. Moreover, the myelination is -7.59 (inactive) in test [2] (1 µM) and -2.71 (inactive) in test [2] (5 µM).
Take `Cn1c(NCCN(CCO)CCCc2ccc([N+](=O)[O-])cc2)cc(=O)n(C)c1=O` [Nifekalant]: the “fiber score / MBP score” value in test [1] (1 µM) and in test [1] (5 µM) was 0.616 in each case. Moreover, the figures for the myelination in test [2] (1 µM) and in test [2] (5 µM) were -9.01 (inactive) and -19.6 (inactive), respectively.
As for `CN(C)c1nc(N(C)C)nc(N(C)C)n1` [Altretamine], the “fiber score / MBP score” value in test [1] (1 µM) is 0.923; in test [1] (5 µM), 0.901. For the same compound, the myelination in test [2] (1 µM) was -3.29 (inactive); in test [2] (5 µM), -4.16 (inactive).
The corresponding values for `Cc1nc2ccccn2c(=O)c1CCN1CCC(C(=O)c2ccc(F)cc2)CC1` [Pirenperone] are 0.876, 0.646, -7.44 (inactive) and -11.5 (inactive).
